Results filed as inconclusive are left out. The source made the active and inactive calls. Unless noted, no rule for the calls is given here.
Assays:
[1] = rapamycin-like changes in RPL19A-GFP expression – cell-based, S. cerevisiae, multiplex flow cytometry, primary screen (AID 1862; in the data active = percent of DMSO control GFP below about 86%;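 also: lower values mimic rapamycin by blocking the RPL19A rise seen in DMSO cells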); conditions: S. cerevisiae RPL19A-GFP strain, flow cytometry fluorescence, 3 h; at 10 µM; stronger effect = lower value
[2] = TOR pathway GLN3 branch reporter MEP2-GFP changes – S. cerevisiae, multiplex flow cytometry, primary screen (AID 1867;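 active = GFP response, as percent of the DMSO control, above the screen-wide mean plus 3 SD, about 139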;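 also: median GFP channel fluorescence of barcode-gated MEP2-GFP cells measured by flow cytometry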); conditions: S. cerevisiae MEP2-GFP strain, 3 h, at 10 µM, stronger effect = higher value
[3] = TOR pathway RTG branch CIT2 reporter changes – S. cerevisiae, GFP fusion, multiplex flow cytometry, primary screen (AID 1870;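 active = percent response above a set limit, the screen-wide mean plus 3 SD, cut at about 130% in these data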;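 also: barcoded CIT2-GFP strain pooled with four other GFP strains with rapamycin as positive control; median GFP fluorescence per well over plate mean of DMSO wells so 100% = DMSO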); conditions: S. cerevisiae CIT2-GFP expression, 3 h, at 10 µM, stronger effect = higher value
[4] = TOR pathway LAP4-GFP level changes – S. cerevisiae, multiplex flow cytometry, primary screen (AID 1873;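 active = GFP signal, as percent of the solvent control, above the screen mean plus 3 SD, about 149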); conditions: S. cerevisiae LAP4-GFP expression, 3 h, at 10 µM, stronger effect = higher value
[5] = reduced mouse 2C T cell binding to pMHC/ICAM-1 vesicles – MLPCN validation set, flow cytometry, LFA-1/ICAM-1 modulator project, pilot screen (AID 2523;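 active = response below a set limit, under 55% cells CD8-positive and vesicle-bound, and CD8 cells' 90th-percentile brightness under 279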;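 as to vesicle binding response: mean PE anti-B7-1 fluorescence of CD8+ cells relative to row control; 100% = QL9-loaded vesicles with DMSO vehicle in the same plate row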); conditions: 2C mouse CD8+ T cells, at 7 µM, stronger effect = lower value; double positive events: measured here: CD8+/vesicle+ event percentage
[6] = molecular target: Integrin beta-1 (Homo sapiens) + Integrin alpha-4 (Homo sapiens) (UniProt P13612+P05556); assay: alpha4beta1 integrin LIBS antibody binding reduction – U937 cells, HUTS-21 mAb, flow cytometry, validation set, VLA-4 allosteric modulator project, pilot screen (AID 2674;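 active = inhibition above 50%, about 3 SD of the validation set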;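 also: antibody binding induced by the VLA-4 ligand LDV present at three times its Kd; 0% = LDV ligand with antibody and no compound and 100% = antibody without LDV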); conditions: HUTS-21 LIBS mAb binding, at 6.7 µM, stronger effect = higher value
[7] = molecular target: Beta-adrenergic receptor kinase 1 (Homo sapiens) (UniProt P25098); assay: GRK2 binders displacing RNA aptamer, biochemical, validation, human GRK2, bead flow cytometry (AID 488806;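 active = aptamer binding inhibition above 30%, about 3 SD of noise from non-fluorescent compounds; inactive = inhibition at or below 30%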); conditions: bead-bound GRK2, FAM-aptamer displacement, at 10 µM, stronger effect = higher value
[8] = molecular target: AP-2 complex subunit beta (Homo sapiens) (UniProt P63010); assay: beta-arrestin/AP2 interaction blockers – biochemical, validation set, GST-AP2 beads, flow cytometry, pilot screen (AID 504541;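 active = inhibition above 54%, about 3 SD of non-fluorescent compounds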;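 also: AP2 carries R879A mutation and is captured from E. coli lysate; bead-bound FITC arrestin peptide fluorescence measuring arrestin peptide binding to AP2; 0% = DMSO wells and 100% = excess unlabeled arrestin peptide control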); conditions: FITC arrestin peptide, at 10 µM, stronger effect = higher value
[9] = cytosolic pH regulators acting via V-ATPase – S. cerevisiae, pHLuorin, HTS validation (AID 504600; in the data active = response above about 15%;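 also: plate controls were DMSO for no effect and reference compound for full effect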); conditions: V-ATPase proton transport, at 10 µM, stronger effect = higher value
[10] = test system: anti-desmoglein-3 scFv antibody binding to human DSG3; assay: blockers of pathogenic pemphigus antibody–desmoglein-3 binding – biochemical, validation compound set, bead-based, flow cytometry, pilot screen (AID 588368;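 active = binding below the plate cutoff, the plate median minus 3 SD, with a reading above zero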;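 also: signal is the median channel fluorescence of bead-bound GFP antibody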); conditions: Protein G beads, DSG3-Fc, scFv-GFP binding, at 10 µM, stronger effect = lower value
[11] = test system: Botulinum neurotoxin type F light chain protease (Clostridium botulinum); assay: Clostridium botulinum type F light chain protease inhibitors, microsphere substrate cleavage, validation (AID 588459); conditions: multiplex microsphere protease substrate cleavage assay, flow cytometry; at 10 µM; stronger effect = higher value
[12] = molecular target: Botulinum neurotoxin type A (Clostridium botulinum) (UniProt P0DPI0); assay: BoNT/A light chain protease inhibitors, biochemical, multiplex microsphere flow cytometry, validation set (AID 588460); conditions: at 10 µM, stronger effect = higher value
[13] = molecular target: Lethal factor (Bacillus anthracis) (UniProt P15917); assay: Bacillus anthracis lethal factor inhibition, microsphere flow cytometry protease assay, validation at 10 µM (AID 588461); conditions: multiplex microsphere protease cleavage assay, stronger effect = higher value
[14] = Nile Red efflux blockade in pump-expressing yeast – validation compound set, multiplex, phenotypic, pilot screen (AID 588506;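 active = efflux inhibition above 0.42, the validation set average plus 4 SD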;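 also: Nile Red retained in cells so higher fluorescence means more efflux inhibition; 0 = negative control wells and 1 = enniatin B 25 µM full block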); conditions: S. cerevisiae pump-expressing triplex, Nile Red efflux flow cytometry; at 10 µM; stronger effect = higher value
[15] = molecular target: ATP-binding cassette sub-family B member 6 (Homo sapiens) (UniProt Q9NP58); assay: blockers of ABCB6-driven porphyrin uptake – K562-ABCB6 cells, flow cytometry, validation set, pilot screen (AID 588550;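 active = inhibition above the screen-wide mean plus 3 SD, about 51%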;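 also: 0% = DMSO wells and 100% = benzethonium chloride 70 µM positive control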); conditions: K562-ABCB6 porphyrin accumulation, 1 h, at 10 µM, stronger effect = higher value
[16] = AML differentiation inducers, ER-HoxA9 marrow cells – cell-based, GFP/MAC1 double positive, flow cytometry, validation set, primary screen (AID 588685;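 active = differentiation response of at least 50%, scaled between solvent and reference control, from cells with both markers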;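 also: compound exposure lasts four days before antibody staining and flow analysis; 0% = DMSO wells and 100% = 5 µM fulvestrant positive control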); conditions: stronger effect = higher value
[17] = calorie-restriction mimetic ROS inhibitors, yeast – validation compound set, pilot screen (AID 2706;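 active = superoxide response below 65% of plate, a cut near 3 SD across the whole screen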;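 also: yeast exposed to compound for one week at 30 degrees C before staining; 100% = mean of all compound wells on the same plate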); conditions: S. cerevisiae aging, superoxide DHE fluorescence; at 10 µM; stronger effect = lower value

Sequence of Beta-adrenergic receptor kinase 1 (Homo sapiens) (P25098 whole entry, looked up): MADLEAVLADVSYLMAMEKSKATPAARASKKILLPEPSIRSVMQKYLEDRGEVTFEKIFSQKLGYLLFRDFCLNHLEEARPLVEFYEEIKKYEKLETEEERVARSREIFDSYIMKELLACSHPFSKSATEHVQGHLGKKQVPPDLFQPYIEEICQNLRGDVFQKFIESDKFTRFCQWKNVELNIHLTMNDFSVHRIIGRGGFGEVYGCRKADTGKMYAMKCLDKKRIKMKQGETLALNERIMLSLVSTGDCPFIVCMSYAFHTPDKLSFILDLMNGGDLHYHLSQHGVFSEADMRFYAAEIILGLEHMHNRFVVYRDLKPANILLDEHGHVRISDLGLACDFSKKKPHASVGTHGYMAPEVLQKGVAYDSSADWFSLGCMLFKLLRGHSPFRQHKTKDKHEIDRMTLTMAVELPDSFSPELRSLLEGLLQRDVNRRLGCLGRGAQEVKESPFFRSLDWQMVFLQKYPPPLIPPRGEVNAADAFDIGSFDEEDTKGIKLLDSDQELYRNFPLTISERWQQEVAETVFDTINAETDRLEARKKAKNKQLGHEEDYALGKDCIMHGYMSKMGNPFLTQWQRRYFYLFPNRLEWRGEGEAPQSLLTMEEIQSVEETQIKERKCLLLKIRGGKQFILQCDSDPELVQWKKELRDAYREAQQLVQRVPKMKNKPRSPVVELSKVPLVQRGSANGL
Sequence of Lethal factor (Bacillus anthracis) (P15917 whole entry, looked up): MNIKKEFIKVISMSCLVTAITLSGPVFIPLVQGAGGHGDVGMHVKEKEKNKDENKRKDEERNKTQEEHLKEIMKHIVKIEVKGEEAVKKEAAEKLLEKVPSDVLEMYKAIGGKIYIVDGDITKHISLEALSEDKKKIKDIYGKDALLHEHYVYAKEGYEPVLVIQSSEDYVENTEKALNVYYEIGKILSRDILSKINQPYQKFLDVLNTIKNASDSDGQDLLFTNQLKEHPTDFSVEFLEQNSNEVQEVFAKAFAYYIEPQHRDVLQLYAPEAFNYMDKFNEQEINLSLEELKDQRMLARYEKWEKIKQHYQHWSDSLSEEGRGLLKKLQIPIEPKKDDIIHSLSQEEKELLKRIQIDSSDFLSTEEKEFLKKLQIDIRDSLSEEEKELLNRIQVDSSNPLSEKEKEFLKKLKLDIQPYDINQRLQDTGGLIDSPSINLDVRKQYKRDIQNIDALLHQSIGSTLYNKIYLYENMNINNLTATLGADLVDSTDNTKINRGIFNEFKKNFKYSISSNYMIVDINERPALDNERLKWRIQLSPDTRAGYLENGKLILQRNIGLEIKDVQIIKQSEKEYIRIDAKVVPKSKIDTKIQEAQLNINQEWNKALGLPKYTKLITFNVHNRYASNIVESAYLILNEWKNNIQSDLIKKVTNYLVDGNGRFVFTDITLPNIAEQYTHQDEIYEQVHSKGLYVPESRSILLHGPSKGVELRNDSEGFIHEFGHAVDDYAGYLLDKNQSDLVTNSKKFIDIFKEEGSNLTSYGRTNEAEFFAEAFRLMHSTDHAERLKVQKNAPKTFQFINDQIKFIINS
Sequence of AP-2 complex subunit beta (Homo sapiens) (P63010 whole entry, looked up, one chain of several): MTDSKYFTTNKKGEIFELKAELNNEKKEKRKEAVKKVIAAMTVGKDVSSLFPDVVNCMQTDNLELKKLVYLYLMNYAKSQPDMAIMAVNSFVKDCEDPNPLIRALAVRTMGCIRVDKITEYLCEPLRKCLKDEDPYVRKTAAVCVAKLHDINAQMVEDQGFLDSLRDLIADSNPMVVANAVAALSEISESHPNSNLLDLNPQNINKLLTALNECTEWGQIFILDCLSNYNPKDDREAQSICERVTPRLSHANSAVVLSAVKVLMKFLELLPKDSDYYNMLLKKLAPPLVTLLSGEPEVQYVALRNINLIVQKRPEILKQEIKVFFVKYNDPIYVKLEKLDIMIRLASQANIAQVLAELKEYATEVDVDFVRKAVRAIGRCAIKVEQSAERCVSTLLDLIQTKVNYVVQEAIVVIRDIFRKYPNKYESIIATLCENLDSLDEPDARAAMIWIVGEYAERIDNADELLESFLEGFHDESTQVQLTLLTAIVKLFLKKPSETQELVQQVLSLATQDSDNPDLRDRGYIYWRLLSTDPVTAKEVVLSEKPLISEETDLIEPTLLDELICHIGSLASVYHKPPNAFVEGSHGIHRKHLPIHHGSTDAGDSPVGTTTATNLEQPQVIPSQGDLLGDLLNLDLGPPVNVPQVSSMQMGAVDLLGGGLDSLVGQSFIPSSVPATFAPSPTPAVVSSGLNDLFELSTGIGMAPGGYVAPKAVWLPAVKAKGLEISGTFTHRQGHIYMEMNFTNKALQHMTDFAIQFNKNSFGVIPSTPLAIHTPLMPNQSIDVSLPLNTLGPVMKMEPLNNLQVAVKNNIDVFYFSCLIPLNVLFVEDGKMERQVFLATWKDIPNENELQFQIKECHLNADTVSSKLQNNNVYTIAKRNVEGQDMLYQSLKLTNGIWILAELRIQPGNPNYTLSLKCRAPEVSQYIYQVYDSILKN
Sequence of ATP-binding cassette sub-family B member 6 (Homo sapiens) (Q9NP58 whole entry, looked up): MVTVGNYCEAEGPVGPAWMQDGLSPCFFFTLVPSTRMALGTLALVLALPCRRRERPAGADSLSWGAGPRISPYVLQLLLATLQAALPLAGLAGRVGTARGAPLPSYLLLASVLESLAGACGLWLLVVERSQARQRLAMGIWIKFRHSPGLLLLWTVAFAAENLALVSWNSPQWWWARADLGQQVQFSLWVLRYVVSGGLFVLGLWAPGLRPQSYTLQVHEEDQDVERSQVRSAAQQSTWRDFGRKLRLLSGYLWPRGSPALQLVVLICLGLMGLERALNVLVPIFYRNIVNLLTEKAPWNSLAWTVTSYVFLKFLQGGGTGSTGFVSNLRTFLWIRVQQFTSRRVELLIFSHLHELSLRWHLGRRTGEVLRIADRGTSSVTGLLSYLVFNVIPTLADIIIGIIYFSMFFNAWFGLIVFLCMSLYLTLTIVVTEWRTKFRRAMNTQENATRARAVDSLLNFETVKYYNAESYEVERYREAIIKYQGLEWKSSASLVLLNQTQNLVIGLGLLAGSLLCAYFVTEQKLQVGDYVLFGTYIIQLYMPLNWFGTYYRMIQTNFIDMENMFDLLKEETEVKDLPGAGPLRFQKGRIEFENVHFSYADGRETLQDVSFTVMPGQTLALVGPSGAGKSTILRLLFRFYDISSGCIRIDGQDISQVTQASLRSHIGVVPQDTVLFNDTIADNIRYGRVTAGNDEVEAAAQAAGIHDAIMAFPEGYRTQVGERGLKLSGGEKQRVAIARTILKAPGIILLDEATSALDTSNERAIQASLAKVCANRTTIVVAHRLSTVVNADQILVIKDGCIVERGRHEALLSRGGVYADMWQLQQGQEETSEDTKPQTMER
Sequence of Botulinum neurotoxin type A (Clostridium botulinum) (P0DPI0 whole entry, looked up): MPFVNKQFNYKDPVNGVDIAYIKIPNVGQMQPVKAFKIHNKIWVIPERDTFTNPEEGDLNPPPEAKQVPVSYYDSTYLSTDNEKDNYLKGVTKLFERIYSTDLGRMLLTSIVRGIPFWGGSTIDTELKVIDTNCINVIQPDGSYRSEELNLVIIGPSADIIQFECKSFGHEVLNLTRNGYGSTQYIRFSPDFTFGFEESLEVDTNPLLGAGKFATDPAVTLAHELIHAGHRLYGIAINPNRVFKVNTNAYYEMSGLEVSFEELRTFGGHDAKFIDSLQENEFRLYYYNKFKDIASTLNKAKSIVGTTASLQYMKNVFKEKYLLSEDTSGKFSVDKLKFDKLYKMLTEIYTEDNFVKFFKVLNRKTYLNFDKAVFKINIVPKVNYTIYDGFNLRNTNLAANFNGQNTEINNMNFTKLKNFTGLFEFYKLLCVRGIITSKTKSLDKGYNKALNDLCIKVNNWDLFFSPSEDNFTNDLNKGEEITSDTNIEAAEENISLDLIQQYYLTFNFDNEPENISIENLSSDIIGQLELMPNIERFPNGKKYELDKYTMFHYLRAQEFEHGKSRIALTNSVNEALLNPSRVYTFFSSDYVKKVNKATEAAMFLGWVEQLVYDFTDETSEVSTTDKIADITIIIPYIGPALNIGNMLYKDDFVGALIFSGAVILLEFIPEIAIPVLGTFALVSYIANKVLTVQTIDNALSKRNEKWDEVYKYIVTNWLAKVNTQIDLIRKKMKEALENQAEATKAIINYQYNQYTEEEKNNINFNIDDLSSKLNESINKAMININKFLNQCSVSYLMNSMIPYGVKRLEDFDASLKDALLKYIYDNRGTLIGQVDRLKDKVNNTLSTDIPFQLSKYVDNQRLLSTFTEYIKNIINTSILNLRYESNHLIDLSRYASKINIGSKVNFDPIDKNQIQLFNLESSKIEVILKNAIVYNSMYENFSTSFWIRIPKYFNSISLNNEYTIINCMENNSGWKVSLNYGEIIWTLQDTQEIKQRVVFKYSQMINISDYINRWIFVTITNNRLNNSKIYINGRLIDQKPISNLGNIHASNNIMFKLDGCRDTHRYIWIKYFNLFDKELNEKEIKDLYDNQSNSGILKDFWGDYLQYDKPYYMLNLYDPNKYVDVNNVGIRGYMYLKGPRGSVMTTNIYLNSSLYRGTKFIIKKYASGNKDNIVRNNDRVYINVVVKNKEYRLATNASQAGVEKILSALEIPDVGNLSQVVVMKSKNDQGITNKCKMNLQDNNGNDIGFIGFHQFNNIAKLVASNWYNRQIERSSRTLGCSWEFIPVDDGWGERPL

SMILES	percent of DMSO control GFP [1]	GFP response vs DMSO [2]	percent response of DMSO control [3]	GFP response vs DMSO [4]	double positive events [5] [%]	vesicle binding response [5]	inhibition [6]	aptamer binding inhibition [7]	inhibition [8]	response [9]	binding (% of control) [10]	inhibition [11]	inhibition [12]	inhibition [13]	efflux inhibition (fraction of control) [14]	inhibition [15]	differentiation response [16]	superoxide response (% of plate) [17]
CN1C(=O)CN=C(c2ccc(Cl)cc2)c2cc(Cl)ccc21	99% (inactive)	100% (inactive)	95.4% (inactive)	103% (inactive)	62.8	174% (inactive)	9.92% (inactive)	-1% (inactive)	-0.45% (inactive)	4.65% (inactive)	96.8% (inactive)	3.6% (inactive)	0.8% (inactive)	-3.5% (inactive)	0.27 (inactive)	7% (inactive)	1.22% (inactive)	–
C[N+]1(C)CCN(c2ccccc2)CC1	103% (inactive)	94.8% (inactive)	107% (inactive)	87.3% (inactive)	53.4	172% (inactive)	-1.17% (inactive)	0% (inactive)	-8.27% (inactive)	1.95% (inactive)	100% (inactive)	-7.6% (inactive)	-1% (inactive)	-6.3% (inactive)	-0.2 (inactive)	12% (inactive)	-14.7% (inactive)	93.3% (inactive)
CC(Cc1ccccc1)NCC(=O)Nc1cc(N(C)C)nc2ccccc12 (stereo not drawn)	101% (inactive)	107% (inactive)	93.9% (inactive)	105% (inactive)	52.9	191% (inactive)	-40.4% (inactive)	5% (inactive)	-8.4% (inactive)	-1.24% (inactive)	99.3% (inactive)	11.6% (inactive)	6.4% (inactive)	0.6% (inactive)	-0.31 (inactive)	8% (inactive)	-18% (inactive)	93.7% (inactive)
COc1ccc(C(=O)N2CCCC2=O)cc1	104% (inactive)	107% (inactive)	105% (inactive)	130% (inactive)	61.6	241% (inactive)	-6.23% (inactive)	-4% (inactive)	61% (active)	2.82% (inactive)	100% (inactive)	–	–	–	-0.04 (inactive)	4% (inactive)	3.88% (inactive)	94.5% (inactive)

Source: PubChem BioAssay
